Results on 52 compounds are retold here after PubChem BioAssay AID1851 (National Center for Advancing Translational Sciences (NCATS), 2009).

The structures appear in SMILES notation. The campaign covered roughly 16,000 compounds. About 4,000 (25%) were called active. Not shown: some 26% with an inconclusive outcome. A selection follows. Unmarked numbers belong to inactive results. The call rests on the fitted dose curve; in most records, active means well fitted curve in the direction sought with a large enough effect; inconclusive means small, poorly fitted or top-dose-only effect, or effect the other way; inactive means no such curve, though single readings can be large or run the other way.
On the % scale 0 is the no-effect control and ±100 the full control effect.

This assay deals with Cytochrome P450 2C9 (Homo sapiens) (UniProt P11712). In words: Cytochrome panel assay with activity outcomes. The settings on record: recombinant CYP, pro-luciferin dealkylation, luminescence, p450-cyp2c9; series mostly up to 57.1 µM; activity, negative = inhibition: at the top concentration.
Chain of Cytochrome P450 2C9 (Homo sapiens) (P11712 whole entry, looked up): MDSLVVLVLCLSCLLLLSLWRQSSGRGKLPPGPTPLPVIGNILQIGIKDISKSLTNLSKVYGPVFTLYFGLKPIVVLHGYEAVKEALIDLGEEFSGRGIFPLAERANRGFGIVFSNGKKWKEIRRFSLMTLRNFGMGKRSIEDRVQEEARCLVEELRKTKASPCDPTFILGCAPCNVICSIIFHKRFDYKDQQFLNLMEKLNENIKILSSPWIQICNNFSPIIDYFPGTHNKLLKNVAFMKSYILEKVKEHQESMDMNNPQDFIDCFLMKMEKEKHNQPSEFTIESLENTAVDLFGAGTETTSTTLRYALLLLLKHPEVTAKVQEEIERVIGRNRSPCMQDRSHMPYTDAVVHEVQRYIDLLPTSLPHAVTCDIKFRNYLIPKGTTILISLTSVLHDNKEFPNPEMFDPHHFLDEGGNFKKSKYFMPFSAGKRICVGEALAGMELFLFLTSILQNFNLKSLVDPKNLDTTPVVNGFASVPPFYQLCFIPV
One may read the AC50 as the concentration at which the activity in the assay is half-maximal. With `O=C(Nc1nnc(SCc2ccc(Cl)cc2)s1)c1ccco1`, the AC50 is 0.562 µM (active). Turning to `CN(C)C(=O)c1ccc(-c2cc(NCc3cccnc3)ncn2)cc1`, the activity, negative = inhibition is 17.1% [at 2.29 µM]. With `FC(F)(F)c1cccc(-c2nc3nc(Cl)c(Cl)nc3[nH]2)c1`, the AC50 is 3.98 µM (active). Regarding `OC[C@@H](O)COc1cccc2ccccc12`, the “activity, negative = inhibition” value is -24.2%. For `O=C(O)[C@@H]1CCCN1`, the “activity, negative = inhibition” value is 1.2% [at 11.4 µM].

Turning to `O=C(O)Cc1ccc2ocnc2c1`, the “activity, negative = inhibition” value is -22.7%.

On to `Cc1cccc(NC(=O)CSc2nc3nc(C)cc(C)c3c(=O)[nH]2)c1`, for which the AC50 is 7.94 µM (active).

With `Cc1cc(C)cc(Oc2coc3cc(OC(=O)c4cccs4)ccc3c2=O)c1`, the “activity, negative = inhibition” value was -21.4%. As for `C#C[C@H](N)CCC(=O)O`, the “activity, negative = inhibition” value was 13.6%. Consider `CCCC[C@@H]1C[C@H]1C(NC(=O)c1cccs1)c1ccccc1C(F)(F)F` (some centres not stated), for which the AC50 was 1 µM (active).

With `Cc1nc(SCC(=O)c2ccc(Cl)s2)c2oc3ccccc3c2n1`, the AC50 was 0.447 µM (active). For `Cc1ccccc1N1CCN(S(=O)(=O)C[C@@]23CC[C@H](C[C@H]2NC(=O)[C@@H](N)CCS(C)(=O)=O)C3(C)C)CC1`, the “activity, negative = inhibition” value was 8.89%. Still for that read-out and setting: the result for `COc1ccc(-n2c(=O)c(C)nc3cnc(N4CCOCC4)nc32)cc1` reads -29.2%.

On to `c1c[nH]c(CN2CCN(Cc3ncc[nH]3)CC2)n1`, for which the activity, negative = inhibition is -13% [at 11.4 µM]. In the case of `CN1CCN(c2nc(-c3cccc(C#N)c3)nc3ccccc23)CC1`, the activity, negative = inhibition is -2.12% [at 2.29 µM].

Regarding `OCCN(Cc1ccccc1)Cc1cccc(Cl)c1Cl`, the AC50 was 3.98 µM (active). With `COc1ccc(CC(=O)Nc2ccc(-c3noc(-c4cccc(OC)c4)n3)cc2)cc1`, the “activity, negative = inhibition” value is -12.6%. With `Cc1ccccc1NC(=O)/C(=C/c1ccccc1)c1ccccc1`, the AC50 is 7.94 µM (active). Turning to `Cc1nc2cnc(N(C)C)nc2n(C)c1=O`, the “activity, negative = inhibition” value is -11.2%.

With `CN(C)c1ccc(-c2cncnc2NCc2ccccc2)cc1`, the activity, negative = inhibition is -13.6% [at 2.29 µM]. Turning to `c1cc(NNc2cccc(-c3nn[nH]n3)c2)cc(-c2nn[nH]n2)c1`, the activity, negative = inhibition is -4.17% [at 11.4 µM]. On to `CCCn1nc(NC(=O)CC(C)C)c2cc3ccccc3nc21`, for which the AC50 was 2 µM (active).

For the compound `Clc1ccc(Nc2ncn[nH]2)cc1`, the “activity, negative = inhibition” value is -21.5%. Consider `CCC/C=C(\CCC)C(NS(=O)(=O)c1ccc(Cl)cc1)c1ccccc1` (configuration not stated), for which the AC50 is 2.51 µM (active). For `Cc1ccccc1OC1C(=O)N(Cc2ccc3c(c2)OCO3)C1c1sccc1C` (configuration not stated), the AC50 was 7.94 µM (active).

For the compound `Cc1nc2c(ccc3nc(NC(=O)c4ccc5c(c4)OCCO5)sc32)s1`, the AC50 is 0.708 µM (active).

`O=C(c1cccc(F)c1)N1CCC[C@@]2(CCN(c3ccncc3)C2)C1`: the “activity, negative = inhibition” value is -15.9%. Still for that read-out and setting: the result for `Cc1sc(NC(=O)/C=C/c2ccc(C(C)C)cc2)c(C#N)c1C` reads 24.1%.

Consider `Cc1noc(C)c1-c1nccc(NCCN2CCOCC2)n1`, for which the activity, negative = inhibition is 3.29% [at 2.29 µM]. In the case of `Cc1ccc2nc(SCC(=O)NCc3cccs3)c(C#N)cc2c1`, the “activity, negative = inhibition” value is -10.6%. Consider `Cc1ccc(N2C(=O)CSC2c2cccnc2)cc1F` (configuration not stated), for which the “activity, negative = inhibition” value is -24.7%. `O=P(O)(O)CCP(=O)(c1ccccc1)c1ccccc1`: the “activity, negative = inhibition” value was 1.21%. For `Cc1ccc(C(=O)N/C(=C\c2ccc(Br)cc2)c2nc(=S)[nH][nH]2)cc1`, the AC50 was 8.91 µM (active). Turning to `O=C1C(Cc2ccccc2)C(c2ccccc2)N1c1ccccc1` (configuration not stated), the AC50 is 7.08 µM (active). On to `C=C(CC1([C@@H](NP(=O)(c2ccccc2)c2ccccc2)[C@H]2C[C@@H]2CCCC)CC1)c1ccccc1`, for which the concentration at half-maximal activity (AC50) was 10 µM (active). Same read-out and setting: the result for `CCCC/C=C/C(NC(=O)c1ccc(C(F)(F)F)cc1)c1ccccc1` (configuration not stated) reads 2 µM (active); that for `COC(=O)[C@@]1(Cc2ccc(OC)cc2)[C@H]2c3cc(C(=O)N(C)C)[nH]c3C[C@H]2CN1C(=O)c1ccccc1`, 3.98 µM (active). Regarding `O=C1[C@H]2[C@H]3[C@H](O)[C@H](O)C/C(=N/OC[C@@H](O)COCc4ccco4)[C@H]3CC[C@@H]2C(=O)N1C[C@@H]1CCCO1`, the “activity, negative = inhibition” value is 7.75% [at 11.4 µM].

`COc1ccc(C)cc1NC(=O)CN1CCN(S(=O)(=O)c2ccc(F)cc2)CC1`: the AC50 was 2.51 µM (active). `Cc1c(OC(=O)c2ccc([N+](=O)[O-])cc2)c2c(c[n+]1C)COC(C)(C)OC2`: the “activity, negative = inhibition” value was -21.7%.

With `OCCNc1nc(SCc2ccccc2)nc2sc3c(c12)CCC3`, the AC50 was 7.94 µM (active). Consider `O=C(Nc1cccc2ncccc12)c1cccc(F)c1`, for which the “activity, negative = inhibition” value was 29.7%. On the same count and under the same terms, the result for `C[C@H]1CC(C)(C)C[C@@](OCCN2CCCCC2)(c2ccccc2)C1` reads 5.46% [at 11.4 µM]; that for `CCCSc1nnc(CSc2nc3nc(C)cc(C)n3n2)o1`, -22.2%.

For `CS(=O)(=O)c1nc2ccccc2n1Cc1ccccc1`, the “activity, negative = inhibition” value was -24.8%.

In the case of `COC(=O)C(NC(=O)c1ccc(Cl)cc1)(Nc1nc(C)cs1)C(F)(F)F` (configuration not stated), the AC50 is 8.91 µM (active). For `CC1=C(C(=O)OCc2ccccc2)C(c2ccc(Cl)cc2)NC(=O)N1CCCCCC(=O)O` (configuration not stated), the AC50 was 12.6 µM (active). In the case of `CCOC(=O)C1CCCN(S(=O)(=O)c2ccccc2)C1` (configuration not stated), the “activity, negative = inhibition” value was 29.1%.

`CC(C)Cn1c(-c2ccc(Cl)cc2)cnc1SCC(=O)N1CCOCC1`: the AC50 was 14.1 µM (active).

Consider `CCOc1ccc(N2C(=O)/C(=C/c3cccs3)N(CC(=O)OC)C2=S)cc1`, for which the “activity, negative = inhibition” value was 29.2%. Turning to `N[C@H](C(=O)O)[C@@H](O)c1cnc[nH]1`, the activity, negative = inhibition was 20.3% [at 11.4 µM]. As to `NCCCCC(=O)O`, the “activity, negative = inhibition” value was -13.6%.
